Hits are enriched below; roughly 3.2% of the tested compounds scored in any of these assays.
MsrA inh = bovine MsrA inhibition. purified bovine MsrA, absorbance read-out. inhibition, % at 15.5 µM. 0.75% of 360,000 active. AID 651718
PG9 Ab binder = binds the HIV-1 gp120 antibody PG9; 0.43% of 360,000 active; AID 624416; TR-FRET gp120-PG9 antibody binding; inhibition, % at 6.7 µM; in the data active = inhibition above about 8.5%
HGIII-sPLA2 inh = Blocks human group III sPLA2 activity | Q9NZ20 | QFRET BODIPY PC-A2 liposome hydrolysis, fluorescence | inhibition, % at 12.2 µM | 0.56% of 370,000 active;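 active = inhibition above mean plus 3 SD of compounds lying within the high and low control bounds, cut at about 19% in these data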
Target sequence (Q9NZ20 whole entry, looked up): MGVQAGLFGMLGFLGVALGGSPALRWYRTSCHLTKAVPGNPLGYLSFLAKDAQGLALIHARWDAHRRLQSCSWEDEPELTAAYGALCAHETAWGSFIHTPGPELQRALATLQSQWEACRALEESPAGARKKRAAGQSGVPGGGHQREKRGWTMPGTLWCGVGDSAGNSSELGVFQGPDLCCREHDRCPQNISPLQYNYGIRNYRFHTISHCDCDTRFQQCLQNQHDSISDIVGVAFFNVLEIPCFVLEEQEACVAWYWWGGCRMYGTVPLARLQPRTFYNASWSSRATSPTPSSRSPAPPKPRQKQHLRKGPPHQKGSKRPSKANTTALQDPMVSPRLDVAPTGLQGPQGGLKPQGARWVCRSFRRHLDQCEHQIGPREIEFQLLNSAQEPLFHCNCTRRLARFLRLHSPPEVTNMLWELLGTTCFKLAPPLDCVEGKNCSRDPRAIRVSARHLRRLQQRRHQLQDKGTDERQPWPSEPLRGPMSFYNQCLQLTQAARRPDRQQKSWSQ
rCAG RNA binder = molecules binding r(CAG) RNA repeats. inhibition, % at 3 µM. r(CAG) RNA repeat, TO-PRO-1 dye displacement fluorescence. 1.3% of 370,000 active. AID 651821;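 active = inhibition above the plate cutoff, the mean of all test compounds on that plate plus 3 SD, cut at about 35% in these data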;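 also: higher means more dye released from RNA so lower well fluorescence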
MsrA act = activators of bovine methionine sulfoxide reductase A; activation, % at 10.6 µM; AID 602163; purified bovine MsrA, absorbance read-out; 0.3% of 360,000 active; in the data active = activation above about 7.5%
MsrA act confirm = confirmation of bovine methionine sulfoxide reductase A activators; shares compounds with MsrA act; activation, % at 10.6 µM; AID 602270; purified bovine MsrA, absorbance read-out; 12% of 1,000 active; in the data active = activation above about 4%;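 also: enzyme coupled to thioredoxin and thioredoxin reductase with NADPH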
PG9 bind confirm = confirmation of small molecules binding HIV-1 gp120 antibody PG9; inhibition, % at 6.7 µM; shares compounds with PG9 Ab binder; TR-FRET PG9 antibody binding, biochemical; 90% of 1,500 active; in the data active = inhibition above about 9%
PGV04 Ab binding = binds control antibody PGV04 in PG9 binder counter-screen. inhibition, % at 6.7 µM. shares compounds with PG9 Ab binder. 95% of 1,500 active. TR-FRET PGV04 antibody-gp120 binding, biochemical. AID 651604; in the data active = inhibition above about 9.5%
MsrA inh confirm = confirmation of bovine MsrA inhibitors; shares compounds with MsrA inh; 41% of 2,300 active; inhibition, % at 15.5 µM; purified bovine MsrA, absorbance read-out;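 also: coupled to thioredoxin reductase with NADPH and selenocystamine and DMSO as substrate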
Each line names hits and unclear results; the compound was inactive in the other large screens (follow-up assays come after a bar, where shown). Rule as the data show it, unless noted: active = inhibition above about 4.5%; inactive = the rest.

CC(C)C[C@H]1C(=O)N2CCC[C@H]2[C@]2(O)O[C@](NC(=O)[C@@H]3C=C4c5cccc6[nH]cc(c56)C[C@H]4N(C)C3)(C(C)C)C(=O)N12	none (no result: MsrA inh, PG9 Ab binder, HGIII-sPLA2 inh, rCAG RNA binder)
O=C(C[N+]12CCN(CC1)CC2)NCCc1ccc(Cl)cc1Cl	none
c1ccc(Cn2ccnc2)cc1	none
COc1ccccc1NP1(=O)OCC(C)([N+](=O)[O-])CO1 (centres undefined)	none
CC[C@@H](CO)NC(=O)[C@@H]1C=C2c3cccc4[nH]cc(c34)C[C@H]2N(C)C1	PG9 Ab binder 16 | PG9 bind confirm 21 | PGV04 Ab binding 33
CCn1c(O)c(C=Nc2ccc(S(N)(=O)=O)cc2)c(=O)n(CC)c1=S	PG9 Ab binder 54 | PG9 bind confirm 69 | PGV04 Ab binding 86
CC(C)c1cccc(C(C)C)c1OCCn1ccnc1	MsrA act 14 | MsrA act confirm inactive
C=C1C(=O)[C@@]23C[C@H]4[C@@H]5[C@@]6(C)CCC[C@@]57[C@@H]2[C@@H](O)[C@@H]1C[C@H]3[C@H]7N4C6	MsrA act 26 | MsrA act confirm 17
C=Cc1cc(OC)c2c(c1)c(=O)oc1c2cc(OC)c2c(O)ccc(C3OC(C)C(O)C(C)(O)C3O)c21 (centres undefined)	none
C/C(=N\NC(=O)c1ccccc1O)c1c(O)n(Cc2ccccc2)c(=O)[nH]c1=O	rCAG RNA binder 86
O=C(CN1C(=O)[C@@H](Cc2ccc(O)cc2)N=C(c2ccccc2)c2ccccc21)NC1CCCCC1	none (no result: MsrA inh, PG9 Ab binder, MsrA act)
O=C1NC(=O)C(CCc2ccccn2)(Cc2ccc3c(c2)OCO3)C(=O)N1CCc1ccccc1 (centres undefined)	none
COC(=O)C1C(c2ccc(C)cc2)CC2CCC1N2C (centres undefined)	none (no result: MsrA act)
CCCCn1c(O)c(/C=N/N2CCCCC2c2cccnc2)c(=O)[nH]c1=S (centres undefined)	none
C/C(=N\NC(=O)c1ccncc1)c1c(O)n(Cc2ccccc2)c(=O)[nH]c1=O	none
CNc1ccc2nc3ccccc3[n+](C)c2c1	MsrA act 92 | MsrA act confirm 74
NS(=O)(=O)c1ccc(N=Cc2c(O)n(C3CCCCC3)c(=O)n(C3CCCCC3)c2=O)cc1	none
CC[C@@H](CO)NC(=O)[C@@H]1C=C2c3cccc4c3c(cn4C)C[C@H]2N(C)C1	none
N#CC(C#N)=NNc1ccc(S(N)(=O)=O)cc1	rCAG RNA binder 67
COc1ccc2c(c1)C13CCN4CC5=CCOC6CC(=O)N2C1C6C5CC43 (centres undefined)	none
CCCCCn1c(=O)c(C(=O)Nc2ccccc2S(N)(=O)=O)c(O)c2ccccc21	PG9 Ab binder 69 | PG9 bind confirm 79 | PGV04 Ab binding 83
O=c1[nH]c(O)c(N=Nc2cc([N+](=O)[O-])ccc2O)c(=O)[nH]1	none
CCn1nc(-c2ccccc2)nc2c(=O)n(C)c(=O)nc1-2	MsrA act 37 (no result: MsrA inh, PG9 Ab binder, HGIII-sPLA2 inh, rCAG RNA binder)
S=P(NC1CCCCC1)(N1CC1)N1CC1	none
C[n+]1c2ccccc2nc2ccc(NCCO)cc21	MsrA act 59 | MsrA act confirm 51
O=C1NC(=O)N(c2ccc(Cl)cc2)C(=O)/C1=C\c1ccc(Sc2nc3ccccc3[nH]2)o1	rCAG RNA binder 49
Cc1cccc(-n2c(O)c(C=Nc3ccc(S(N)(=O)=O)cc3)c(=O)[nH]c2=O)c1	none
COC(=O)C1=C(c2c(C)noc2C)C[C@@H]2CC[C@H]1N2C(=O)NCC1CC1	none
C[C@]12CC[C@@H](O)C[C@@H]1CC[C@@H]1[C@@H]2CC[C@]2(C)C(=O)[C@H](O)C[C@@H]12	MsrA act 19 (no result: MsrA inh, PG9 Ab binder, HGIII-sPLA2 inh, rCAG RNA binder) | MsrA act confirm inactive
CCCOC(=O)COc1cc(C)cc2oc(=O)c3c(c12)CCC3	PG9 Ab binder 9.9 | PG9 bind confirm 23 | PGV04 Ab binding 30
Cc1cccc(N2C(=O)/C(=C/c3ccc(CN(CCC#N)S(C)(=O)=O)o3)C(=O)NC2=S)c1	rCAG RNA binder 66
CCOC(=O)c1c(N)n(CCCOC(=O)c2ccco2)c2nc3ccccc3nc12	MsrA act 11 | MsrA act confirm inactive
Cn1cc(/C=C2\C(=O)NC(=O)N(c3ccccc3)C2=O)c2ccccc21	PG9 Ab binder 11 | PG9 bind confirm inactive | PGV04 Ab binding 20
N=Cc1c(O)n(-c2ccc(C34CC5CC(CC(C5)C3)C4)cc2)c(=O)[nH]c1=O	none
Cc1nc2c(=O)n(C)c(=O)nc-2n(C)n1	MsrA act 18 | MsrA act confirm 13
C[C@@H]1CN([C@H](C)CO)C(=O)CCCn2cc(nn2)CO[C@H]1CN(C)C(=O)Oc1cccc2ccccc12	none
CCn1c(O)c(C=NCc2ccccc2)c(=O)[nH]c1=S	PG9 Ab binder 11 | PG9 bind confirm 28 | PGV04 Ab binding 37
O=C(O)c1cccc(NC(=O)N2C[C@H]3C[C@@H](C2)c2cccc(=O)n2C3)c1	MsrA act 8.9 | MsrA act confirm inactive
CCn1c(O)c(C=Nc2ccc(S(N)(=O)=O)cc2)c(=O)[nH]c1=S	PG9 Ab binder 25 | PG9 bind confirm 92 | PGV04 Ab binding 92
COc1ccc(-c2cc(-c3ccccc3)[n+](C)c(-c3ccccc3)c2)cc1	MsrA inh 4.8
CCC(CO)NC(=O)C1C=C2c3cccc4[nH]cc(c34)CC2N(C)C1 (centres undefined)	PG9 Ab binder 14 | PG9 bind confirm 12 | PGV04 Ab binding 15
c1ccc2[nH]c(CCNC3CCCCC3)nc2c1	MsrA act 7.8 | MsrA act confirm inactive
Cc1ccc(-n2c(O)c(/C=N/N3CCCCC3c3cccnc3)c(=O)[nH]c2=S)cc1 (centres undefined)	MsrA inh 4.5
C[C@@H]1CN([C@@H](C)CO)C(=O)CCCn2nncc2CO[C@H]1CN(C)C(=O)Oc1ccccc1	none
O=C1C(=O)c2cccc3cccc1c23	none
Cc1c(C(=O)N2CCC3(CC2)OCCO3)oc2ccc(S(=O)(=O)N3CCCCC3)cc12	none
O=c1c2ccccc2[se]n1-c1ccccc1	MsrA act 20
c1ccc2c(CCNC3CCCCC3)c[nH]c2c1	none
CC1CCCCN1Cc1ccc(Cl)nc1 (centres undefined)	none
O=C1C(=O)c2ccccc2-c2ccccc21	MsrA act 49
CN1C2CCC1CC(OC(c1ccccc1)c1ccc(Cl)cc1)C2 (centres undefined)	none (no result: MsrA act)
O=C1NC(=O)C(=Cc2ccc(N3CCOCC3)cc2)C(=O)N1	MsrA inh 6.0 | MsrA inh confirm inactive
C=C1C(=O)C(C)=C2C(=O)N3Cc4[nH]c5ccccc5c4CC3(C(=O)OC)C12 (centres undefined)	none (no result: MsrA inh, PG9 Ab binder, MsrA act)
